Assay results taken from PubChem BioAssay.
Active and inactive are the calls of the source.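 How the source made its calls, unless noted: active means fluorescence slope after compound addition differing from the mean of all screened samples at 99.7% confidence, in either direction; inactive means the rest.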

Legend:
[1] = inhibitors of TNFa-induced NFkB p65 translocation, primary screen, imaging, HUVEC, MLSMR starter and 10KST1 sets (AID 438;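 active means inhibition above 20% together with a positive visual image hit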;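 further: compound added about 3h40 before a 20 min TNFalpha stimulation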;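 on inhibition: signal is the nuclear over cytoplasmic p65 intensity ratio per well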); conditions: HUVEC TNFa-induced p65 nuclear translocation; cell count: measured here: nuclei count (cytotoxicity indicator), at 2.08 µM; inhibition: at 2 µM, stronger effect = higher value, 0% TNFa-plus-vehicle, 100% no-TNFa wells
[2] = inhibitors of mutant huntingtin aggregation, primary screen, imaging, exon1htt(103Q)mCFP cells, high-content imaging (AID 483;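 active means visual image review flags a hit and inhibition of aggregation exceeds 20%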;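 further: compound exposure lasted 3 days before fixation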;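 on nuclei count: percent of the per-plate median nuclei count of sample wells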); conditions: exon1htt(103Q)mCFP cell line, aggregate imaging, at 2 µM; inhibition of aggregation: stronger effect = higher value; nuclei count: measured here: cell count, toxicity
[3] = inhibitors of E-selectin induction by TNFa, primary screen, imaging, HUVEC, immunofluorescence, MLSMR starter and 10KST1 sets (AID 487;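 active means visually confirmed hit in the image check and inhibition above 20%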;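 on inhibition: signal is fraction of cell area covered by stained E-selectin grains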;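 on nuclei count: 100% = median nuclei count of all wells on the same plate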); conditions: HUVEC TNFalpha-induced E-selectin immunofluorescence imaging, at 2 µM; inhibition: stronger effect = higher value; nuclei count: measured here: cell number, toxicity
[4] = target: Voltage-gated potassium channel subunit beta-2 (Rattus norvegicus) (UniProt P62483); assay: KvBeta enzyme negative modulators, primary screen, biochemical, NADPH fluorescence (AID 622;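 active means fluorescence slope higher than the sample average by over 3 SD, cut at about -0.22 in these data, passing the limit was not always enough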;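 further: slope of raw intensity against log time taken from 70 to 1610 s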); conditions: recombinant KvBeta, 4-cyanobenzaldehyde reduction, at 10 µM, stronger effect = higher value
[5] = target: Voltage-gated potassium channel subunit beta-2 (Rattus norvegicus) (UniProt P62483); assay: KvBeta positive modulators, primary screen, biochemical, NADPH fluorescence (AID 623;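 active means NADPH fluorescence slope more negative than the mean of all samples by about 3 SD, 99.7% confidence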;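 further: fluorescence intensity change per second fitted from 20 to 320 s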); conditions: Recombinant KvBeta, NADPH fluorescence decrease slope, 10 min; at 10 µM; stronger effect = lower value
[6] = target: Alpha-2C adrenergic receptor (Homo sapiens) (UniProt P18825); assay: modulators of alpha2C/GIRK thallium flux, primary screen, cell-based, HEK293 alpha2C/GIRK1/2 (AID 624); conditions: thallium flux BTC fluorescence, at 10 µM, actives lie on both sides;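 further: slope of fluorescence ratio to pre-addition baseline per second over 15 to 24 s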
[7] = inhibitors of Sendai virus-induced IRF3 signaling, primary screen, TLR/RLR signaling modifier project, cell-based, Sendai virus stimulus, luciferase, 10K MLSCN set (AID 602276;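 active means inhibition at or above 50% at 10 µM; inactive means inhibition below 50%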;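 further: firefly luciferase from ISG56 promoter only with Renilla not read in this screen; 0% = Sendai virus plus DMSO and 100% = medium plus DMSO without virus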); conditions: HEK293 RL24 IRF3 luciferase reporter, at 10 µM, stronger effect = higher value
[8] = inhibitors of poly I:C-induced TLR3 signaling, primary screen, cell-based, poly I:C stimulus, luciferase, 10K MLSCN set (AID 602277;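 active means inhibition of the reporter signal at or above 50%; inactive means inhibition below 50%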); conditions: HEK293-TLR3 RL24 IRF3 luciferase reporter, at 10 µM, stronger effect = higher value

Chain of Alpha-2C adrenergic receptor (Homo sapiens) (P18825 whole entry, looked up): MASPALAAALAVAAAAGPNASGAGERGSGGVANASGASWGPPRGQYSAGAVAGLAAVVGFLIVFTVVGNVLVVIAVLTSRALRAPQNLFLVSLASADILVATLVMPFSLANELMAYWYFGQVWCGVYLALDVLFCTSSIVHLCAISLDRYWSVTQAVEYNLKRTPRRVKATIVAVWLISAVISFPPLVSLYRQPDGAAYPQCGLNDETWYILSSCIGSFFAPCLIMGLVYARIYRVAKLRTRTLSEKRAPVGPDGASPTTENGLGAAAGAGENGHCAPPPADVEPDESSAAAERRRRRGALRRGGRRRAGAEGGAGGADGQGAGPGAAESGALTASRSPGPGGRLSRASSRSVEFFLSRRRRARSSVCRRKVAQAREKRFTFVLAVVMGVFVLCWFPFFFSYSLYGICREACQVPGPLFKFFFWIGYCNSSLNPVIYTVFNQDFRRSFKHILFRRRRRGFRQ
Chain of Voltage-gated potassium channel subunit beta-2 (Rattus norvegicus) (P62483 whole entry, looked up): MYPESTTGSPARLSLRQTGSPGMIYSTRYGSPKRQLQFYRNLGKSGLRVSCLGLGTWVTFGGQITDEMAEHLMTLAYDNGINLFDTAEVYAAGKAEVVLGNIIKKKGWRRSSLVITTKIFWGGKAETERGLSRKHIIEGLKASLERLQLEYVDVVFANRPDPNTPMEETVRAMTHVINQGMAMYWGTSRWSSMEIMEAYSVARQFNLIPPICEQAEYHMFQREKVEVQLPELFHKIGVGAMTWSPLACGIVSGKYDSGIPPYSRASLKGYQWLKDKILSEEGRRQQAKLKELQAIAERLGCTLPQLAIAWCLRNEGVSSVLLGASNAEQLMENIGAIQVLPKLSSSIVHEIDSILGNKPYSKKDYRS

Row | Structure (SMILES) | cell count [1] | inhibition [1] | inhibition of aggregation [2] | nuclei count [2] [%] | inhibition [3] | nuclei count [3] [%] | fluorescence slope [4] | NADPH fluorescence slope [5] | slope [6] | inhibition [7] | inhibition [8]
1 | O=C(NCCc1c[nH]c2ccccc12)c1cnc2n(c1=O)CCS2 | 532 | 6.3% (inactive) | -8.9% (inactive) | 103 | -35.9% (inactive) | 90.6 | -0.547 (inactive) | -2.5e-05 (inactive) | 0.00796 (inactive) | -48.8% (inactive) | -79.3% (inactive)
2 | C=CCc1cc(OC)ccc1OCC(O)CN1CCN(c2ccc(OC)cc2)CC1 (stereo not drawn) | 402 | 2.5% (inactive) | 1.9% (inactive) | 105 | -16.2% (inactive) | 106 | -0.629 (inactive) | 7.7e-07 (inactive) | 0.00605 (inactive) | 12.2% (inactive) | 22.6% (inactive)
3 | O=S(=O)(c1cccs1)N1CCN(Cc2nc3ccccc3s2)CC1 | 283 | 3.3% (inactive) | -5.8% (inactive) | 99.8 | 1% (inactive) | 90.9 | -0.556 (inactive) | 3e-05 (inactive) | 0.00461 (inactive) | -3.64% (inactive) | -4.76% (inactive)
4 | COC(=O)c1cc(=O)nc2sc(-c3cccs3)nn12 | 349 | 5.5% (inactive) | 4.7% (inactive) | 100 | -73.7% (inactive) | 105 | -0.463 (inactive) | -2.2e-05 (inactive) | 0.006 (inactive) | 12.6% (inactive) | 29.9% (inactive)
5 | COc1ccc(OCC(=O)N2CCN(C(=O)COc3ccc(Br)cc3)CC2)cc1 | 665 | -28.3% (inactive) | -4% (inactive) | 108 | -13.6% (inactive) | 103 | -0.486 (inactive) | -3.9e-05 (inactive) | 0.00463 (inactive) | 18% (inactive) | 20.9% (inactive)
6 | Cc1cc(C(=O)Nc2cccnc2)no1 | 543 | -10.1% (inactive) | -9.5% (inactive) | 116 | -133% (inactive) | 112 | -0.35 (inactive) | -5.2e-05 (inactive) | 0.0058 (inactive) | -17% (inactive) | -20.9% (inactive)
7 | O=c1c2ccccc2nc(SCc2cccc(F)c2)n1Cc1ccco1 | 361 | -3.4% (inactive) | 4.4% (inactive) | 87.4 | -37.1% (inactive) | 91.3 | -0.37 (inactive) | 2.5e-05 (inactive) | 0.0116 (inactive) | 9.34% (inactive) | 4.77% (inactive)
8 | CC(C)C(NC(=O)OCc1ccccc1)C(=O)OCC(=O)NCc1ccco1 (stereo not drawn) | 511 | -2.9% (inactive) | -14.8% (inactive) | 114 | 7.4% (inactive) | 119 | -0.366 (inactive) | 2.2e-05 (inactive) | 0.00253 (inactive) | 0.314% (inactive) | 5.27% (inactive)
9 | CC1CCN(CCCNC(=O)c2coc3nc4ccccc4nc23)CC1 | 311 | -0.8% (inactive) | -17.9% (inactive) | 110 | -33.9% (inactive) | 117 | -0.351 (inactive) | -3.5e-06 (inactive) | 0.00542 (inactive) | -4.6% (inactive) | 46.6% (inactive)
10 | COc1ccc2cc(C(c3nnnn3C3CCCCC3)N3CCCCCC3)c3nnnn3c2c1 (stereo not drawn) | 828 | -6.7% (inactive) | -7.5% (inactive) | 108 | -10.3% (inactive) | 114 | -0.444 (inactive) | -3.1e-06 (inactive) | 0.00937 (inactive) | 7.67% (inactive) | -2.36% (inactive)
11 | CN(C)c1ccc(CNCCC2(O)CCOC(C)(C)C2)cc1 (stereo not drawn) | 495 | -1.4% (inactive) | 3.5% (inactive) | 89.5 | -25% (inactive) | 114 | -0.472 (inactive) | -4.7e-06 (inactive) | 0.00622 (inactive) | 0.927% (inactive) | 28.2% (inactive)
12 | Cc1onc(-c2ccccc2Cl)c1C(=O)Nc1cccnc1 | 286 | -2.3% (inactive) | 1.8% (inactive) | 106 | -78.5% (inactive) | 148 | -0.452 (inactive) | 2.6e-05 (inactive) | 0.00566 (inactive) | 0.844% (inactive) | 32.2% (inactive)
13 | Cc1[nH]nc2c1C(=O)CC(C)(C)C2 | 416 | -4.9% (inactive) | -16.7% (inactive) | 118 | -24.4% (inactive) | 117 | -0.347 (inactive) | -1.7e-05 (inactive) | 0.0065 (inactive) | -3.34% (inactive) | 17.1% (inactive)
14 | CCOC(=O)/N=C(/NC(=O)Nc1ccc(C(=O)OCC)cc1)OC | 266 | -3.6% (inactive) | 17% (inactive) | 92.2 | 7.6% (inactive) | 108 | -0.583 (inactive) | -6e-05 (inactive) | 0.00625 (inactive) | 13.9% (inactive) | 23.9% (inactive)
15 | Oc1ccc(-c2n[nH]c(=S)n2Cc2ccccc2)cc1 | 409 | 9.6% (inactive) | -13.1% (inactive) | 109 | -75.1% (inactive) | 116 | -0.485 (inactive) | 4.7e-05 (inactive) | 0.00348 (inactive) | -8.79% (inactive) | -1.56% (inactive)
16 | CCN(CC)c1nc(N(CC)CC)[nH]c(=O)n1 | 477 | -6.5% (inactive) | 15.2% (inactive) | 92.1 | -0.4% (inactive) | 59.6 | -0.512 (inactive) | -3.2e-05 (inactive) | 0.00579 (inactive) | 3.82% (inactive) | -16% (inactive)
17 | Cc1cc(NS(=O)(=O)c2ccc(NC(=O)COc3ccccc3C(C)C)cc2)no1 | 579 | -12.7% (inactive) | 17.6% (inactive) | 72.3 | -2.6% (inactive) | 116 | -0.555 (inactive) | -3.3e-05 (inactive) | 0.00559 (inactive) | 14.6% (inactive) | 39.1% (inactive)
18 | Cc1ccc(OCC(O)CN2C(=O)NC(C)(C)C2=O)cc1C (stereo not drawn) | 673 | -2.9% (inactive) | -21.4% (inactive) | 107 | -19.6% (inactive) | 112 | -0.537 (inactive) | -2.6e-05 (inactive) | 0.00799 (inactive) | 5.76% (inactive) | 24.9% (inactive)
19 | Cn1c(Cl)nc2ccccc21 | 467 | 3.8% (inactive) | 12.8% (inactive) | 93.2 | 45.8% (inactive) | 93.3 | -0.514 (inactive) | -5.9e-05 (inactive) | 0.00423 (inactive) | 19.3% (inactive) | 51% (active)
20 | COc1ccc(OC)c(S(=O)(=O)NCCC2=CCCCC2)c1 | 677 | -3.6% (inactive) | -18.8% (inactive) | 91.5 | 16.5% (inactive) | 95 | -0.486 (inactive) | -4.4e-05 (inactive) | 0.00446 (inactive) | -1.71% (inactive) | 24.3% (inactive)
21 | N#CC1=C(SCC(=O)NC23CC4CC(CC(C4)C2)C3)NC(=O)C(C#N)C12CCCCC2 (stereo not drawn) | 755 | -9.3% (inactive) | 16.9% (inactive) | 100 | -142% (inactive) | 123 | -0.519 (inactive) | -6.2e-05 (inactive) | 0.00603 (inactive) | 16.3% (inactive) | -22.7% (inactive)
22 | COC(=O)c1ccccc1NC(=O)COc1ccc(S(=O)(=O)N2CCCC2)cc1C | 618 | 7% (inactive) | 10.3% (inactive) | 88.3 | 44.3% (inactive) | 98.4 | -0.405 (inactive) | 4.1e-06 (inactive) | 0.00334 (inactive) | 16.3% (inactive) | 6.91% (inactive)
23 | Cc1ccccc1-n1c(SCc2c(C)noc2C)nnc1-c1ccncc1 | 741 | -2.4% (inactive) | -10.7% (inactive) | 103 | -87% (inactive) | 115 | -0.304 (inactive) | -5.4e-05 (inactive) | 0.00424 (inactive) | 6.71% (inactive) | 30.2% (inactive)
24 | O=C1CCCN1CCCNc1ncnc2c1[nH]c1ccc(Cl)cc12 | 465 | 0.8% (inactive) | -18.4% (inactive) | 101 | -164% (inactive) | 119 | -0.391 (inactive) | 3.6e-05 (inactive) | 0.00715 (inactive) | -14.5% (inactive) | -66.1% (inactive)
25 | CCOCCCNC(=O)C(NC(=O)c1ccccn1)c1ccc(C)cc1 (stereo not drawn) | 314 | -13.4% (inactive) | 2.7% (inactive) | 116 | -18.5% (inactive) | 111 | -0.592 (inactive) | -4e-05 (inactive) | 0.00635 (inactive) | 15.1% (inactive) | 18.1% (inactive)
26 | Cc1ccc(Cn2c(SCCN3CCCCC3)nc3c2c(=O)[nH]c(=O)n3C)cc1 | 575 | -6.4% (inactive) | 5.6% (inactive) | 71.5 | 29.9% (inactive) | 100 | -0.577 (inactive) | -2.5e-05 (inactive) | 0.00647 (inactive) | 3.78% (inactive) | 32.9% (inactive)
27 | Cn1c(C(=O)Nc2ccc3c(c2)OCO3)cc2c(=O)n(C)c3ccccc3c21 | 683 | 7% (inactive) | -6.4% (inactive) | 104 | -20.2% (inactive) | 104 | -0.264 (inactive) | -2.8e-06 (inactive) | 0.00554 (inactive) | -13.1% (inactive) | -11.2% (inactive)
28 | COc1ccc(-c2nc(C#N)c(N3CCN(c4ccccc4)CC3)o2)cc1 | 841 | 1.4% (inactive) | -19.5% (inactive) | 96.2 | -64.6% (inactive) | 118 | -0.577 (inactive) | 1.4e-05 (inactive) | 0.00659 (inactive) | 5.66% (inactive) | 24.4% (inactive)
